A number with no mark means an inactive call.
What follows are compounds tested on HCC1569 (assay: H1.0 immunofluorescence intensity relative to DMSO (% of DMSO); higher = stronger H1.0 induction, active = 140 or more). Conditions: concentration: 10 µM; 24 h.
In short: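 Using 384-well plates with 800 cells per well in RPMI plus 10% FBS, HCC1569 and TDF cells were exposed to compounds at 10 µM, in triplicate, for 24 h at 37 °C. Imaging of six fields per well at ×10 followed H1.0 and DAPI staining. The reported quantity, H1.0 nuclear intensity or cell number, is a median of replicates given as percent of the plate control, and HCC1569 values were smoothed for positional effects.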
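Further: TDF is a line of transformed human dermal fibroblasts of mesenchymal origin.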

SMILES | H1.0 immunofluorescence intensity
CCCOc1ccc(C=C2SC(=O)NC2=O)cc1 [PIM1/2 Kinase Inhibitor VI] | 98.1
C=C1C(=O)OC2C1CCC(=C)C1CCC(=C)C12 (configuration not stated) [Dehydrocostus lactone] | 103
NC(=O)C(=O)[O-].[Na+] [Sodium Oxamate] | 93.5
CCCC1=C(c2ccc(O)cc2)N(c2ccc(O)cc2)NC1=C1C=CC(=O)C=C1 [1,3,5-tris(4-hydroxyphenyl)-4-propyl-1H-pyrazole] | 99.1
C=CC1CN2CCC1CC2C(O)c1ccnc2ccc(OC)cc12.Cl.O.O (configuration not stated) | 92.6
CCCCCCCCCCCCCCCCCCOCC(COP(=O)([O-])OCC[N+](C)(C)C)OC(C)=O (configuration not stated) | 103
COc1cc(C(=O)NS(=O)(=O)c2ccccc2C)ccc1Cc1cn(C)c2ccc(NC(=O)OC3CCCC3)cc12 [Zafirlukast] | 105
OC1(c2ccc(Cl)cc2)CCN(Cc2c[nH]c3ccccc23)CC1 | 103
O=C1CC(c2ccc(O)cc2)Oc2cc(O)cc(O)c21 (configuration not stated) [Naringenin] | 85.4
CC(=O)N1CCN(C(=O)/C=C/c2ccc(Sc3ccccc3C(C)C)c([N+](=O)[O-])c2)CC1 | 123
Br.CN1CCc2c(cc(O)c(O)c2Cl)C(c2cccc(Cl)c2)C1 (configuration not stated) | 112
CC(=O)O.CN=C(N)NCCCC(N)C(=O)O [NG-Monomethyl-L-arginine acetate] | 101

Source: the supplement of paper PMC7156485
